Assay outcomes deposited in PubChem BioAssay by National Center for Advancing Translational Sciences (NCATS).
DT40 TDP1 CPT: qHTS for Inhibitors of human tyrosyl-DNA phosphodiesterase 1 (TDP1): qHTS in cells in presence of CPT; chicken DT40 Tdp1-/-;hTDP1 cells + 20 nM CPT, ATP luminescence, 48 h; 420,000 tested, 12% active; Potency, µM (top dose mostly 46.2 µM), without a hit: at the highest dose activity change, negative = growth inhibition, usual class: inhibitors; further: on the % scale 0 is the no-effect control and ±100 the full control effect; nearly all actives have a fitted effect of over 55% in size
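Cell growth measured by CellTiter-Glo luminescence after a minimum 48 h, 37 C compound exposure with 20 nM CPT in Tdp1-knockout DT40 cells stably expressing hTDP1, seeded 400/well; qHTS titration format.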
HT1080 IDH1KD tx: qHTS for induction of synthetic lethality in tumor cells producing 2HG: qHTS for the HT-1080-IDH1KD cell line; HT-1080 IDH1 knockdown viability, ATP luminescence, 48 h; Potency, µM (doses to about 46.1 µM), for the others: at the top dose activity, negative = toxicity, actives largely listed as cytotoxic; 360,000 tested, 2% active;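 further: 0% = DMSO wells and -100% = cell-free medium wells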
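After a 2 h attachment period, IDH1KD HT-1080 cells took pin-transferred compound for 48 h at 37 °C; ATP-based luminescence after 10 min room-temperature reagent incubation reported viability.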
HT1080NT lethal: qHTS for induction of synthetic lethality in tumor cells producing 2HG: qHTS for the HT-1080-NT fibrosarcoma cell line; HT-1080-NT fibrosarcoma viability, CellTiter-Glo ATP luminescence, 48 h; Potency, µM (doses to about 46.1 µM), inactives show at the highest dose activity, negative = less viability, most hits filed as cytotoxic; 360,000 tested, 1.6% active; AID 686970, 2013;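 further: NT is the 2HG producing partner of a matched IDH1 knockdown line; 0% = DMSO-treated cells and -100% = media-only wells without cells; nearly all actives have a fitted effect of over 55% in size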
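HT-1080-NT fibrosarcoma cells (2HG-overproducing), 750 cells/well in RPMI with 5% FBS, dosed after 2 h and incubated 48 h at 37C. CellTiter-Glo luminescence normalized to DMSO and no-cell wells; concentration-response curves fitted and classed.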
TGFb inhibitor: qHTS for Inhibitors of TGF-b; Potency, µM (titrated, usually from 46.1 µM), without a hit: top-dose activity, negative = inhibition, usual class: inhibitors; HepG2 CAGA-GFP TGF-b/SMAD3 reporter, GFP fluorescence, 18 h; TGF-beta stimulated, 500 pg/mL final; 410,000 tested, 1.2% active; AID 588855, 2011; further: on the % scale 0 is the no-effect control and ±100 the full control effect; nearly all actives have a fitted effect of over 65% in size
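HEPG2 CAGA-GFP reporter cells (1000/well, DMEM with 1% FBS) received compounds, then recombinant TGF-beta at 500 pg/mL final for 18 hours at 37 degrees C. Per-cell GFP summed per well was normalised to unstimulated and stimulated DMSO controls before curve fitting.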
DT40 TDP1 no CPT: qHTS for Inhibitors of human tyrosyl-DNA phosphodiesterase 1 (TDP1): qHTS in cells in absence of CPT. AID 686978, 2013. DT40 Tdp1-/- hTDP1 cells, no CPT, ATP luminescence, 48 h. Potency, µM (titrated, usually from 46.2 µM), for the others: at the top dose activity change, negative = growth inhibition, most hits filed as inhibitors. 420,000 tested, 15% active; further: on the % scale 0 is the no-effect control and ±100 the full control effect; nearly all actives have a fitted effect of over 55% in size
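DT40 Tdp1-/-;hTDP1 cells, no CPT (DMSO vehicle only), 400 cells/well; compounds pin-transferred; ≥48 hr, 37 °C; CellTiter-Glo 30 min RT dark, luminescence read.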
HepG2 tox-1: qHTS for Inhibitors of TGF-b: Cytotox Counterscreen; HepG2 CAGA-GFP viability, ATP luminescence, 18 h; Potency, µM (doses to about 46.1 µM), for the others: top-dose activity change, negative = cytotoxicity, actives largely listed as cytotoxic; 410,000 tested, 0.76% active; AID 588856, 2011
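CellTiter-Glo luminescence gave cytotoxicity after 18 hours at 37 degrees C. The cells were HepG2 CAGA-GFP in 1% FBS DMEM, stimulated with 500 pg/mL TGF-beta after compound addition. %Activity was normalised to no-cell wells (complete cell-killing) and DMSO (no toxicity), and curves were fitted and classified.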
TGFb confirm: qHTS for Inhibitors of TGF-b: Confirmation of Cherry Picks | 1,600 tested, 63% active | shares compounds with TGFb inhibitor | AID 720534, 2013 | Potency, µM (top dose mostly 46.1 µM), for the others: at the highest dose activity, negative = inhibition, usual class: inhibitors | HepG2 CAGA-GFP TGF-b reporter, GFP fluorescence, 18 h; cells stimulated with TGF-beta, 500 pg/mL; further: on the % scale 0 is the no-effect control and ±100 the full control effect; nearly all actives have a fitted effect of over 65% in size
HepG2 tox-2: qHTS for Inhibitors of TGF-b: Cytotox Counterscreen for Cherry Picks; Potency, µM (series often up to 46.1 µM), for inactives: at the highest dose activity, negative = cytotoxicity, usual class: inhibitors; 1,600 tested, 27% active; shares compounds with TGFb inhibitor; HepG2 CAGA-GFP viability, ATP luminescence, 18 h; cells stimulated with TGF-beta, 500 pg/mL; AID 720535, 2013; further: on the % scale 0 is the no-effect control and ±100 the full control effect; nearly all actives have a fitted effect of over 70% in size
CCL64 TGFb inh: qHTS for Inhibitors of TGF-b: CCL64 Cells Orthogonal Assay for Cherry Picks; shares compounds with TGFb inhibitor; CCL64 CAGA-GFP reporter, TGF-b stimulated, GFP fluorescence, 18 h; Potency, µM (highest dose often 46.1 µM), for the others: at the highest dose activity, negative = inhibition, usual class: inhibitors; 1,600 tested, 41% active; further: nearly all actives have a fitted effect of over 65% in size
COP TGFb inh: qHTS for Inhibitors of TGF-b: Hit Validation in HepG2 Cells using COP promoter. shares compounds with TGFb inhibitor. HepG2 COP-GFP TGF-b reporter, GFP fluorescence, 18 h; cells stimulated by added recombinant TGF-beta. Potency, µM (series often up to 46.1 µM), without a hit: at the top dose activity, negative = inhibition, actives largely listed as inhibitors. 1,600 tested, 3% active. AID 720537, 2013; further: nearly all actives have a fitted effect of over 70% in size
Starred values were filed as active, the others as inactive; ? = inconclusive; . = not tested or not shown; [ ] = remark or other dose. Sampled rows, rich in hits. Any-hit rate of the full collection: about 17%. The call rests on the fitted dose curve; in most records, active means well fitted curve in the direction sought with a large enough effect; inconclusive means small, poorly fitted or top-dose-only effect, or another doubt; inactive means no such curve, though single readings can be large; an effect the other way counts as inactive or inconclusive. Potency means the concentration at half of the fitted maximal effect.

SMILES | DT40 TDP1 CPT | HT1080 IDH1KD tx | HT1080NT lethal | TGFb inhibitor | DT40 TDP1 no CPT | HepG2 tox-1 | TGFb confirm | HepG2 tox-2 | CCL64 TGFb inh | COP TGFb inh
COc1ccc(Nc2nccc(-c3cccc(N)c3)n2)cc1 | ? | ? | ? | 10µM* | ? | -11% | 8.2µM* | 5.8µM* | 8.2µM* | 43%
O=C(C[C@@H]1C/C=C\C[C@@H](Cc2ccc(F)cc2)C(=O)OC[C@@H](Cc2ccccc2)NC1=O)N[C@H](CO)Cc1ccccc1 | ? | 5% | 1% | ? | -23% | -34% | 3% | 7% | 4% | 0%
O=C(Cn1cc(SCc2ccccc2)c2ccccc21)N1CCCCCC1 | ? | . | . | ? | ? | -1% | . | . | . | .
Fc1cccc(Cc2c(-c3ccco3)nc3c4ccccc4ccn23)c1 | 6.5µM* | ? | ? | 10µM* | 6.5µM* | 11µM* | 18µM* | ? | 16µM* | 3%
Fc1ccc(CNc2nc(-c3ccccc3)nc3ccccc23)cc1 | ? | -18% | ? | 18µM* | ? | 2% | ? | ? | ? | 33%
O=S1(=O)[C@H]2CC3O[C@]2(C[C@@H]3c2ccc(F)cc2)CN1Cc1ccc(Cl)cc1 | ? | -1% | -10% | 7.1µM* | ? | 1% | ? | -9% | -11% | -4%
O=C(Cc1cccc(C(F)(F)F)c1)Nc1ccccc1 | ? | 8% | 0% | 3% | ? | -16% | . | . | . | .
CCOC(=O)Cn1c(=O)n(CC2CCCO2)c2nc(-c3ccc(C(C)C)cc3)nc(C(N)=O)c21 (stereo unspecified) | . | . | . | 1% | . | -11% | . | . | . | .
Cc1nnsc1SCCNC(=O)c1ccc(F)cc1 | 6% | 15% | 8% | 2% | -1% | -3% | . | . | . | .
O=C1C(Cl)=C(NCc2cccnc2)C(=O)c2ccccc21 | 13µM* | ? | 18µM* | 3.2µM* | 8.2µM* | 1.4µM* | 4.6µM* | 6.5µM* | ? | 16µM*
COCC1CCN(C(=O)c2cc(COc3ccc(-n4cncn4)cc3)on2)C1 (stereo unspecified) | 8% | 6% | -1% | 0% | -14% | 1% | . | . | . | .
COc1ccc(C2/C=C\CN(C(=O)C3CC3)[C@H](Cc3ccccc3)C(=O)N2Cc2ccc(F)cc2)cc1 (stereo partly specified) | 16µM* | ? | ? | 10µM* | 23µM* | -5% | ? | -25% | ? | 35%
CC(Oc1ccc(Cl)cc1Cl)C(=O)NC1=NN(c2ccccc2)C(=O)C1 (stereo unspecified) | 4% | ? | -29% | 18µM* | ? | -28% | ? | ? | ? | 61%
COCc1cc(S(=O)c2ccc(Cl)cc2)nc(C)n1 (stereo unspecified) | 4.6µM* | ? | ? | ? | 2.9µM* | -124% | ? | ? | 7.3µM* | -16%
c1csc(-c2nc3ccccn3c2NC2CCCCC2)c1 | ? | ? | -3% | 2% | ? | -1% | . | . | . | .
COc1ccccc1C(=O)NCCC(=O)N(C)CC(=O)Nc1ccc(N2CCOCC2)cc1 | -3% | 5% | 8% | 0% | -4% | -2% | . | . | . | .
O=C(/C=C/c1ccc(Cl)cc1)c1ccc([N+](=O)[O-])o1 | 1µM* | 13µM* | ? | 3.5µM* | 0.65µM* | -57% | 2.9µM* | 7.3µM* | 2.1µM* | 6%
CCCCCCN1C[C@@H](n2cc(C3CC3)nn2)[C@H](O)C[C@@H]1c1ccc(Cl)cc1 | ? | -1% | 2% | ? | ? | -107% | . | . | . | .
CN1/C(=C\C=N\NC(=O)c2cccnc2)C(C)(C)c2ccccc21 | -4% | 3% | 7% | -1% | ? | -1% | . | . | . | .
C=CCOC(=O)C1=C(C)Nc2nnnn2C1c1cccs1 (stereo unspecified) | -12% | ? | 4%[9.24 µM] | 12% | -28% | 3% | . | . | . | .
COc1ccc(-c2nc3cc(C)c(Br)c(C)n3c2Cc2ccsc2)cc1OC | ? | -7% | -8% | . | ? | . | . | . | . | .
CC1(C(=O)NCC2CCCCC2)CCN1C(=O)Cc1ccc(-c2ccccc2)cc1 (stereo unspecified) | ? | ? | ? | ? | 23µM* | -53% | -8% | -29% | ? | 15%
COc1ccc(C(CNC(=O)c2oc3ccc(OC)cc3c2C)N2CCCC2)cc1 (stereo unspecified) | 23µM* | -17% | ? | ? | 16µM* | -29% | ? | ? | -8% | 45%
CC(C)=CCNc1ncnc2c1c(C#N)cn2C1OC(CO)C(O)C1O (stereo unspecified) | 5.8µM* | -16% | -5% | 4µM* | 4.1µM* | -26% | 0.73µM* | ? | 13% | 22%
Cc1cccc(-c2noc(CN(C)S(=O)(=O)c3cc(Cl)ccc3Cl)n2)c1 | -28% | -9% | -14% | -1% | -29% | -5% | . | . | . | .
COc1cc(OC)c(-c2nc3cnccc3n2C)cc1OC | 6% | -18% | 10%[9.24 µM] | 11% | 0% | -3% | . | . | . | .
